Screening data as filed in PubChem BioAssay.
Tgondii IFNg: T. gondii growth inhibition under IFN-gamma; Toxoplasma gondii growth in IFN-gamma-treated host cells; stronger effect = lower value; activity change, negative = inhibition, % (concentration not given with the values); 69,000 tested, 3.8% active; in the data active = activity change below about -70%, passing the limit was not always enough;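 also: host cells are HeLa cells infected with Toxoplasma gondii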
Numbers without * were called inactive; i = inactive; ! = not active in a repeat. The full list was thinned out, with hits kept by preference.

SMILES | Tgondii IFNg
CN(C)C/C=C/C(=O)Nc1cc2c(Nc3ccc(F)c(Cl)c3)ncnc2cc1O[C@H]1CCOC1 | -75*
CNC(=O)COc1ccc(-c2cccc(-n3cccn3)c2)cc1 | 12
CCN(CC)c1ncnc2c1cnn2CC(=O)NCc1ccc(C)cc1 | -86*
Cc1ccsc1[C@@H]1CCN(C(=O)c2ccc(-n3cnnc3)cc2)C[C@H]1O | -81*
Cc1cc2nc3ccccc3c(=O)n2c(SCc2ccc(Cl)cc2Cl)n1 | 4
CCc1ccc(-c2nccn2CCn2cccn2)nc1 | 13
O=C(c1cccc(F)c1)N1CCC(c2nc(-c3nccs3)cc(=O)[nH]2)CC1 | 23
O=C(c1cccc(F)c1)N1CC2CC(C1)N(CCO)C2 (centres undefined) | 6
COc1ccc(-c2nc3c(s2)CN(S(=O)(=O)c2cccc(F)c2)CC3)cc1OC | 29
CN1CCN(Cc2ccccc2Oc2ncc(C(F)(F)F)cc2Cl)CC1 | 4
CC(=O)N1CCc2cc(C(O)CN3CCN(c4nsc5ccccc45)CC3)ccc21 (centres undefined) | 67
CCOc1ccc(C2c3[nH]c4ccccc4c3CCN2C(=O)COC)cc1 (centres undefined) | i
c1cc(-n2ccnc2)cc(-n2cnnc2)c1 | 35
CC(C)c1cc(C(=O)NCc2nc(Cc3cccs3)no2)n(C)n1 | -83*
COCCN(C)c1ccc2ccc(C(=O)N3CCC(N(C)C)C3)cn12 (centres undefined) | 1
COc1ccc(NC(=O)C(=O)NCCc2csc(-c3ccc(C(F)(F)F)cc3)n2)cc1OC | 51
CCN1C(=O)CCCC12CCCN(C(=O)c1cccc3cccnc13)C2 (centres undefined) | -3
CCn1c(=O)c(-c2nc(-c3cc(OC)cc(OC)c3)no2)c(O)c2ccccc21 | 14
Fc1ccc(CSc2nc(Nc3ccc(F)c(F)c3)c3ccccc3n2)cc1 | -80*
O=C(c1ccccc1F)N1CCc2c([nH]c3ccccc23)C1c1ccccc1 (centres undefined) | 39
COc1ccc(CNc2ccc(Br)cc2)c(OC)c1OC | 34
Cc1ccc(Sc2ccc(NC(=O)Nc3ccc(OC(F)(F)F)cc3)cn2)cc1 | -67
COC(=O)c1cc(C)nc2c1c(=O)n(Cc1nc(-c3ccccc3)oc1C)c(=O)n2C | -27
O=C(CN(C(=O)c1nsc(Cl)c1Cl)C1CCCCC1)NCCc1ccccc1 | -11
c1ccc(C2CCCN2Cc2cccc3nonc23)nc1 (centres undefined) | 6
SMILES | Tgondii IFNg
Cc1ccc2c(c1C)-n1cccc1C1(CCN(C(=O)c3ccccc3F)CC1)N2 | 47
CCN(CC)CCCC(C)Nc1c2ccc(Cl)cc2nc2ccc(OC)cc12 (centres undefined) | -72*!
CCOc1ccccc1-c1noc(-c2nnn(Cc3nc(-c4ccc(C)cc4)oc3C)c2C)n1 | -17
COC1C2CCC1N(S(=O)(=O)c1cccnc1)CCO2 (centres undefined) | -4
COc1cc(N2CCC(N(C)C)CC2)ccc1Nc1ncc(Cl)c(Nc2ccccc2P(C)(C)=O)n1 | -74*
Cc1cc(C)cc(NC(=O)NCC(c2cccnc2)c2cn(C)c3ccccc23)c1 (centres undefined) | i
C[C@@H]1CCCCO[C@@H](CN(C)C(=O)c2ccncc2)[C@H](C)CN([C@H](C)CO)C(=O)c2cc(NS(=O)(=O)c3cccs3)ccc2O1 | -20
Cc1ccc(C(=O)N2C[C@@H]3COC[C@@]3(Cc3nnc(C4CC4)o3)C2)cn1 | 2
CCOc1ccccc1-c1ccccc1NC(=O)c1ccc(-n2nc(C)cc2C)cc1 | -101*
CCN1c2cc(C)ccc2-n2cccc2C12CCN(C(=O)Nc1ccc(C)cc1Cl)CC2 | 107
CCCCNC(=O)c1nc(Nc2cccc(C)c2)c2ccccc2n1 | -57
Clc1ccccc1Cn1nnc2c(Sc3nc4ccccc4s3)ncnc21 | 73
Cc1ccc(C(=O)Nc2ccc3c(c2)CCC(=O)N3CC(C)C)c(C)c1 | -65
CCc1ccc(C(=O)Nc2ccc(-c3nc(Cn4cc(C)cn4)c(C)o3)cc2)cc1 | 27
CCN(CC)S(=O)(=O)c1ccc2c(c1)N(Cc1nc(-c3ccccc3C)oc1C)C(=O)CS2 | -78*
COc1cc(-c2coc3cc(OCc4ccccc4)c(OC)c(O)c3c2=O)cc(O)c1OC | -86*
CCN(CC)C(=O)CC1CC2(CCN(S(=O)(=O)CC)CC2)Oc2ccccc21 (centres undefined) | -1
COCC1c2nnn(C)c2CCN1C(=O)Cc1cccs1 (centres undefined) | i
CC(C)n1cnc2c(NCc3ccccc3)nc(NCCCO)nc21 | -5
Cc1nn(-c2ccccc2)nc1C(=O)Sc1ccc(Cl)cc1 | -59
Cc1oc(-c2ccccc2)nc1Cn1nnc(-c2nc(-c3ccc(Cl)cc3)no2)c1C | 10
COc1ccc2sc(NC(=O)c3ccnn3C(F)F)nc2c1 | 183
